Results: PubChem BioAssay (NCI)
The panel holds about 79,000 compounds, 15% with a hit somewhere; the sample as a whole holds those more often. Values without a mark were called inactive. Active and inactive are the calls of the source. Cut-off read from the data, not from the text of the source: active = growth inhibition above about 70%; inactive = the rest.

Tests used:
[1] = NCI Yeast Anticancer Drug Screen. Data for the rad50 strain (AID 155);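 note: 0% = growth of vehicle-only cultures of the same strain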; conditions: S. cerevisiae rad50 strain growth inhibition; at 50.0 µM; active compounds read high
Outline: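 A DNA repair-deficient yeast mutant serves as the test organism; compound-induced growth inhibition is calculated against vehicle-treated cells.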

[2] = NCI Yeast Anticancer Drug Screen. Data for the mec2-1 strain (AID 157); conditions: S. cerevisiae mec2-1 strain, at 50.0 µM, active compounds read high
Outline: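 Yeast mec2-1 mutant treated with compound. Readout: growth inhibition vs vehicle controls.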

[3] = NCI Yeast Anticancer Drug Screen. Data for the sgs1 mgt1 strain (AID 161);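 note: 0% = growth of cultures given vehicle only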; conditions: S. cerevisiae sgs1 mgt1 strain, at 50.0 µM, active compounds read high
Outline: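 Genetically altered yeast, compound exposure, growth inhibition relative to vehicle.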

[4] = NCI Yeast Anticancer Drug Screen. Data for the cln2 rad14 strain (AID 165);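 note: 0% = growth equal to vehicle treated cultures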; conditions: S. cerevisiae cln2 rad14 strain, at 50.0 µM, active compounds read high
Outline: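 cln2 rad14 yeast strain; compound exposure; growth inhibition read vs vehicle controls.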

[5] = NCI Yeast Anticancer Drug Screen. Data for the bub3 strain (AID 167); conditions: S. cerevisiae bub3 mutant strain, at 50.0 µM, active compounds read high
Outline: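 Inhibition values come from growth of compound-treated mutant yeast normalised to vehicle-treated controls.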

[6] = NCI Yeast Anticancer Drug Screen. Data for the mlh1 rad18 strain (AID 175); conditions: S. cerevisiae mlh1 rad18 strain growth inhibition; at 50.0 µM; active compounds read high
Outline: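 Yeast w/ defined DNA-repair lesions; compound exposure; growth vs vehicle controls → % inhibition.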

| SMILES | growth inhibition [1] | growth inhibition [2] | growth inhibition [3] | growth inhibition [4] | growth inhibition [5] | growth inhibition [6] |
| --- | --- | --- | --- | --- | --- | --- |
| C=C(C)C1CC2(C)C(C)CC(OC(=O)/C(C)=C\C)CC2C(OC(=O)/C(C)=C\C)C1O (configuration not stated) | 31.2% | -9.65% | 31.2% | -9.6% | -1% | -12.9% |
| CC1=C2NCN(C)N=C2C(C#N)(C#N)C1(C#N)C#N | 24% | 35.4% | -15.3% | 2.25% | -12.2% | -13.1% |
| CC(C)/C(Cl)=N/OC(=O)Nc1cccc(C(F)(F)F)c1 | 35.7% | 38.3% | 85% (active) | 24.8% | 65.5% | -91.7% |
| CCOC(=O)C(=O)C(CCC(=O)c1ccc2ccccc2c1O)C(=O)OCC (configuration not stated) | 2.6% | -1.65% | -2.9% | 4.25% | 0.5% | -35.9% |
| Cc1ccc(/C=N/Nc2nc3ccccc3s2)s1 | -24.5% | -4% | -9.55% | 0.7% | -12.1% | -11.2% |
| Cc1ccc(C)c(NC(=O)/C(=N\N)C(c2cnc3ccc([N+](=O)[O-])cc3n2)[N+](=O)[O-])c1 (configuration not stated) | 42.5% | 27.2% | 6.75% | -35.2% | 32.2% | 28.6% |
| CCC1OC2(C)CC(C#N)(C#N)C1(C#N)C(=N)O2 (configuration not stated) | 0.6% | -3.9% | -46.4% | -8.2% | -31.4% | -10.7% |
